Assay outcomes from PubChem.
CBX7 AlphaScr – CBX7 chromodomain binding inhibitors, primary screen, biochemical, AlphaScreen; AlphaScreen His6-CBX7 / biotin-H3K27me3 peptide binding; stronger effect = lower value; normalised signal (fraction of DMSO) (no concentration beside the values); 1.1% of 66,000 active; in the data active = normalised signal below about 0.5
Target sequence (O95931 whole entry, looked up): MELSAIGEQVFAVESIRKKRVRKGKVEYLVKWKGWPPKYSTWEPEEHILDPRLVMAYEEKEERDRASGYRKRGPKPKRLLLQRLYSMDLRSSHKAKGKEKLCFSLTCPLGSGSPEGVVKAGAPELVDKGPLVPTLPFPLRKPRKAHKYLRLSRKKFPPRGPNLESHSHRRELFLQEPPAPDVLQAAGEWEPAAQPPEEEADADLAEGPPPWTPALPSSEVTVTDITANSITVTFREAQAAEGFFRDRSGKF
Each line names hits and unclear results; the compound was inactive in the other large screens. Many of the other results were omitted from the sample, so hits are more common in it than they were.

CCOC(=O)N1CCC(NC(=O)C2CCCN(Cc3nc(-c4ccc(CC)cc4)oc3C)C2)CC1 (stereo unspecified)	none
COc1ccccc1Cc1nc2ccccc2[nH]c1=O	none
COc1ccc(Cl)cc1Nc1nc(-c2sc(C)nc2C)cs1	none
COc1cccc(-n2c(-c3ccccc3F)nc3c(cnn3-c3ccc(C)cc3)c2=O)c1	none
COCCCNC(=O)CC1Oc2ccc(C)cc2NC1=O (stereo unspecified)	none
Cc1ccc2c(c1)c(-c1ccccc1)c(-c1ccccc1)n2CC(O)Cn1c(C)cc(C)nc1=O (stereo unspecified)	none
Nc1nonc1-c1noc(C2CCCC2)n1	none
Cc1ccc(CNc2ccc3c(c2)ncn3C)cc1	none
O=C(Nc1ccc2[nH]c(=O)[nH]c2c1)C1COc2ccccc2O1 (stereo unspecified)	none
O=C(Nc1nnc(-c2ccc(F)cc2)o1)c1ccc(S(=O)(=O)N2CCOCC2)cc1	CBX7 AlphaScr 0.0037
COc1cc(CN2CCN(Cc3ccccc3Br)CC2)cc(OC)c1OC	none
COc1ccccc1N1CCN(Cc2nc(-c3ccccc3)no2)CC1	none
O=C(Nc1ccc(Cl)c(Cl)c1)Nc1nc2ccccc2s1	none
CN(c1ccccc1)S(=O)(=O)c1ccc(C(=O)Nc2nnc(-c3cccs3)o2)cc1	none
COc1ccc(CN2CC(C(=O)NCc3ccccn3)CC2=O)cc1 (stereo unspecified)	CBX7 AlphaScr 0.367
COc1ccc(C)cc1S(=O)(=O)NCCc1c(C)[nH]c2ccccc12	none
CC1CCC(NC(=O)Cn2nc(-c3ccccc3)c3cc(Cl)ccc32)CC1 (stereo unspecified)	none
CCCCCOc1ccc(NC(=O)c2cccc(C(=O)OC)n2)cc1	none
O=C(c1ccc(C#CC2(O)CCCCC2)cc1)N1CCN(c2ccc(Cl)c(Cl)c2)CC1	none
O=C(NCCCN1CCCCCC1)c1ccc2c(c1)NC(=O)c1ccccc1N2	none
O=c1c(-c2cc(Br)ccc2NCc2ccccc2)nc2ccccc2n1Cc1ccccc1	CBX7 AlphaScr 0.37
O=C(CCCN1C(=O)c2cccnc2C1=O)Nc1ccc(F)c(F)c1	none
O=C(NCc1ccc(F)cc1)[C@H](Cc1ccccc1)N1Cc2ccccc2C1=O	none
Cc1ccc(C2CC(=O)Nc3cc4c(cc32)OCCO4)cc1 (stereo unspecified)	none
Fc1ccc(-c2[nH]c(-c3c[nH]c4ccc(Br)cc34)nc2-c2ccccc2)cc1	CBX7 AlphaScr 0.46
CCCCN(C)S(=O)(=O)c1ccc(C(=O)Nc2nnc(COC)o2)cc1	CBX7 AlphaScr 0.089
CCOC(=O)c1c(C)n(C)c2ccc(OCC(O)CNc3ccc(OC)cc3)cc12 (stereo unspecified)	none
COc1ccc(-c2nnc(NC(=O)C(C)(C)C)s2)cc1OC	none
CCCOc1cccc(-c2cc(C(=O)O)c3ccccc3n2)c1	none
COc1ccc(-n2ncc3c(Nc4cccc5c4CCCC5)ncnc32)cc1	none
COc1ccc(NC(=O)CSc2ccc(Nc3ccc(OC)cc3)nn2)cc1	none
CCCn1c(=O)c(C(=O)NCc2cccnc2)c(O)c2ccccc21	none
Cc1ccc(Cn2cc(C(=O)c3ccc4c(c3)OCO4)c(=O)c3cc4c(cc32)OCO4)cc1	none
Cc1cccc(Nc2nc(-c3sc(C)nc3C)cs2)c1	CBX7 AlphaScr 0.45
CN(C)S(=O)(=O)c1ccc(C(=O)Nc2nnc(-c3cccs3)o2)cc1	CBX7 AlphaScr 0.22
Cc1onc(-c2c(F)cccc2Cl)c1C(=O)Nc1ccccc1	none
Cc1ccc(C(c2ccccc2)N2CCN(CCCc3c[nH]c4ccccc34)CC2)cc1 (stereo unspecified)	CBX7 AlphaScr 0.488
Cc1ccc(NCc2nc3ccccc3n2Cc2ccccc2)cc1	none
N#Cc1nc(COc2ccccc2F)oc1N1CCN(c2ccccc2)CC1	CBX7 AlphaScr 0.48
COc1ccc(S(=O)(=O)NCCc2c(C)[nH]c3ccc(C)cc23)cc1OC	none
COc1cccc(CNc2ccc3c(c2)ncn3C(C)C)c1OC	none
O=C(O)c1c[nH]c2ccc(S(=O)(=O)NCCCN3CCCC3=O)cc2c1=O	CBX7 AlphaScr 0.497
O=C(Nc1nnc(-c2cccs2)o1)c1ccc(S(=O)(=O)N2CCCC2)cc1	CBX7 AlphaScr 0.13
CCn1c(C(C)NC(=O)c2cccc(C)c2)nc2ccccc21 (stereo unspecified)	none
COc1ccc(C(=O)Nc2nc3c(s2)CCc2ccc(OC)cc2-3)cc1	none
COc1ccc(-c2cc3ccccc3n2CC(O)CN2CCCCC2)cc1 (stereo unspecified)	none
C=CCN(CC=C)S(=O)(=O)c1ccc(C(=O)Nc2nnc(CC)o2)cc1	CBX7 AlphaScr 0.064
O=C(Nc1ccc(-c2noc(-c3ccc(F)cc3)n2)cc1)c1cccs1	none
CC1CC(C)CN(S(=O)(=O)c2ccc(C(=O)Nc3nc(-c4ccncc4)cs3)cc2)C1 (stereo unspecified)	none
Oc1ccc(-c2nc(-c3ccccc3)c(-c3ccc(F)cc3)[nH]2)cc1O	none
Cc1nc(C)c(-c2csc(Nc3cccc(C(=O)O)c3)n2)s1	none
Cc1cc(C)n2c(Nc3ccc4c(c3)OCCO4)c(-c3ccsc3)nc2n1	none
Cc1c(Cl)cccc1NC(=O)c1cnc2scc(C)n2c1=O	none
COc1ccc(C2C(=O)N(C3CCCCCC3)CC(=O)N2C2CCCCC2)cc1 (stereo unspecified)	none
COc1ccc(NC2c3ccccc3C(=O)N2c2ccc(Cl)cc2)cc1 (stereo unspecified)	CBX7 AlphaScr 0.42
Cc1cc2ccccc2c(=O)n1CC(=O)NCCCN1CCC(C)CC1	none
